HSF1 activator = increases HSF-1 driven luciferase reporter signal; NIH3T3-HGL HSF-1 luciferase reporter, MG132, 8 h; 100% = twice DMSO control signal; activation, % at 9 µM; actives 1.7% (n = 300,000); AID 504408;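 active means mean replicate activation of at least 50% with a set share of replicates each reaching 50%; inconclusive means only one of those two conditions met; inactive means mean below 50% and too few replicates reaching it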
TROY signal inh = blocks TROY-dependent signaling in reporter cells. actives 0.98% (n = 360,000). AID 1347056. inhibition, % at 10 µM. Q293 LMP1-TROYcd NF-kB luciferase reporter, 4 h;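 active means compounds whose plate-normalised and pattern-corrected inhibition of the luciferase reporter signal at the single screening dose is 50% or more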
HSF1 inhib = HSF1 inhibition | NIH3T3-HGL HSE-luciferase, MG132-induced, luminescence 8 h; stronger effect = lower value | activity change, negative = inhibition, % at 7.5 µM (by protocol) | actives 0.77% (n = 300,000) | AID 2098;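 active means more than half of replicate wells show activity change below -50%, luminescence cut by over half; inconclusive means some wells, but at most half, below -50%; inactive means no replicate well below -50%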;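 further: luciferase reports HSF-1 transcriptional activity via heat shock element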
TWEAK Fn14 block = inhibitors of TWEAK-Fn14 interaction signaling. inhibition, % at 10 µM. TWEAK-stimulated Fn14 reporter cells, luciferase luminescence, 8 h. actives 2% (n = 360,000); in the data active means inhibition above about 50%
LGR2 inh = blocks bursicon-induced cAMP signaling via Drosophila LGR2. HEK293 LGR2, CRE-luciferase, bursicon-stimulated, 4 h. inhibition, % at 9.99 µM. actives 0.35% (n = 380,000);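 active means drop in luminescence signal, shown as inhibition above about 50% in the replicate tests, limit read from the data, passing the limit was not always enough; inconclusive means probably only some replicates passing the limit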;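 further: agonist challenge used bursicon conditioned medium at about half maximal strength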
LMP1 NFkB inh = Epstein-Barr LMP1 NF-kappaB reporter inhibition; AID 504558; inhibition, % at 12.5 µM; actives 0.69% (n = 350,000); LMP1-induced NF-kappaB luciferase reporter cells, luminescence; in the data active means inhibition above about 41%; inconclusive means no clear call, values can overlap the other calls
A number is an active result. This is a sample that favours compounds with a hit; in the whole collection about 3.6% have one here.

What do the screens show for `COc1ccc(NC(=O)c2ccc(-c3ccccc3)cc2)cc1NS(=O)(=O)c1ccc(F)cc1`?
HSF1 activator: inactive; TROY signal inh: inactive; HSF1 inhib: inactive; TWEAK Fn14 block: 62; LGR2 inh: inactive; LMP1 NFkB inh: inactive

What do the screens show for `CCOC(=O)c1c(-c2ccc(C)o2)csc1NC(=S)NC(=O)c1ccccc1Br`?
HSF1 activator: 85; TROY signal inh: inactive; HSF1 inhib: inactive; TWEAK Fn14 block: inactive; LMP1 NFkB inh: inactive

What do the screens show for `CCC(=O)N1[C@@H]2Cn3c(cccc3=O)[C@H]1[C@@H](C(=O)NC1CCC1)[C@@H]2CO`?
LGR2 inh: inactive

Results for Cc1cc(N=Nc2ccc(C)c(N=Nc3cc(C)c(N)cc3N)c2)c(N)cc1N ?
HSF1 activator: inactive; TROY signal inh: inactive; HSF1 inhib: inactive; TWEAK Fn14 block: 69.1; LGR2 inh: inactive; LMP1 NFkB inh: inactive

What do the screens show for `Cc1cc(SCC(=O)Nc2ncc(Cl)cc2Cl)nc2ccccc12`?
HSF1 activator: 54; TROY signal inh: inactive; HSF1 inhib: inactive; TWEAK Fn14 block: inactive; LGR2 inh: inactive; LMP1 NFkB inh: inactive

Results for CCOC(=O)c1csc(NC(=O)c2ccccc2)n1 ?
HSF1 activator: inactive; TROY signal inh: inactive; HSF1 inhib: inactive; TWEAK Fn14 block: inactive; LGR2 inh: inactive; LMP1 NFkB inh: inactive

What do the screens show for `COc1ccc(-c2cc(CCCC(=O)NCc3ccccn3)no2)cc1`?
HSF1 activator: inactive; TROY signal inh: inactive; HSF1 inhib: inactive; TWEAK Fn14 block: 86; LGR2 inh: inactive; LMP1 NFkB inh: inactive

How did O=C1NC(=S)N/C1=C/c1ccc2c(c1)OCO2 do in these assays?
HSF1 activator: inactive; TROY signal inh: inactive; HSF1 inhib: inactive; TWEAK Fn14 block: 54; LGR2 inh: inactive; LMP1 NFkB inh: inactive

What do the screens show for `O=[N+]([O-])c1ccc(O)c(-c2cc(C(F)(F)F)nc(-c3ccccc3)n2)c1`?
HSF1 activator: inactive; TROY signal inh: inactive; HSF1 inhib: inactive; TWEAK Fn14 block: 75; LGR2 inh: inactive; LMP1 NFkB inh: inactive

Results for CNC(=O)C[C@@H]1CC[C@@H]2[C@H](COc3ccc(NS(=O)(=O)c4ccccc4C)cc3C(=O)N2C)O1 ?
LGR2 inh: inactive

What do the screens show for `CCc1ccc(Nc2n[n+](-c3ccccc3)c(-c3ccc(OCc4ccccc4)cc3)s2)cc1`?
HSF1 activator: inactive; TROY signal inh: inactive; HSF1 inhib: inactive; TWEAK Fn14 block: 83; LGR2 inh: inactive; LMP1 NFkB inh: inactive

How did Cc1cccc(CCNc2nc3ccc(C)cc3n3cnnc23)c1 do in these assays?
HSF1 activator: inactive; TROY signal inh: 73; HSF1 inhib: inactive; TWEAK Fn14 block: 74; LGR2 inh: inactive; LMP1 NFkB inh: inactive

What do the screens show for `O=C(Cc1ccccc1)Nc1cccc([N+](=O)[O-])c1`?
HSF1 activator: inactive; TROY signal inh: inactive; HSF1 inhib: inactive; TWEAK Fn14 block: inactive; LGR2 inh: inactive; LMP1 NFkB inh: inactive

How did CCOC(=O)c1ccc(NC(=O)c2nc(SC)ncc2Cl)cc1 do in these assays?
HSF1 activator: inactive; TROY signal inh: inactive; HSF1 inhib: inactive; TWEAK Fn14 block: inactive; LGR2 inh: inactive; LMP1 NFkB inh: inactive

What do the screens show for `O=C(N/N=C/C(Cl)=C\c1ccccc1)c1ccco1`?
HSF1 activator: inactive; TROY signal inh: inactive; HSF1 inhib: inactive; TWEAK Fn14 block: inactive; LGR2 inh: inactive; LMP1 NFkB inh: inactive

How did COc1ccccc1NC(=O)N1C[C@@H](O)COC[C@@H]2O[C@@H](CC(=O)NCCc3ccccc3)CC[C@H]21 do in these assays?
LGR2 inh: inactive

How did C[C@@]12C(=O)OC(=O)[C@]1(C)C1CCC2O1 do in these assays?
TROY signal inh: 65.6; TWEAK Fn14 block: 98.3; LGR2 inh: inactive; LMP1 NFkB inh: inactive

How did CCOC(=O)c1sc(NC(=O)Nc2ccccc2F)nc1C do in these assays?
HSF1 activator: inactive; TROY signal inh: 82; HSF1 inhib: -74; TWEAK Fn14 block: 94; LGR2 inh: inconclusive; LMP1 NFkB inh: inactive

What do the screens show for `COc1ccc(C(=O)CSc2nnc(-c3cnccn3)n2Cc2ccco2)cc1`?
HSF1 activator: inactive; TROY signal inh: inactive; HSF1 inhib: inactive; TWEAK Fn14 block: inactive; LMP1 NFkB inh: inactive

What do the screens show for `CCCC#Cc1cnc2c(c1)C(=O)N([C@H](C)CO)C[C@@H](C)[C@H](CN(C)C(=O)C1CCOCC1)O2`?
LGR2 inh: inactive
